Sampled rows, rich in hits. Any-hit rate of the full collection: about 2.9%.
TRPM1 prom inh = inhibitors of MITF-dependent TRPM1 promoter reporter, primary screen, cell-based, SK-MEL-5, single point, luciferase; AID 488899, 2010; SK-MEL-5 TRPM1 promoter luciferase, 24 h; inhibition, % at 12.5 µM; hit rate 0.83% among 330,000;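 active = mean inhibition across replicates of 60% or more, whatever share of single replicates reaches that level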
MITF TRPM1 HTS = activators of MITF-driven TRPM1 promoter reporter, primary screen, cell-based, SK-MEL-5, luciferase, single point; SK-MEL-5 TRPM1-promoter luciferase, 24 h; % of positive control, neutral wells = 0; activation, % at 12.5 µM; hit rate 0.75% among 300,000; AID 588334, 2011;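 active = mean activation of at least 80% with every replicate also reaching 80%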
PfHsp90 yeast 2 = growth inhibition of PfHsp90-expressing yeast, primary screen, antimalarial PfHsp90 inhibitor project, S. cerevisiae, BacTiter-Glo luminescence, single point, set 2; inhibition, % at 9.4 µM; AID 504621, 2011; hit rate 0.32% among 310,000; BacTiter-Glo ATP, 48 h; yeast lacking PDR1 and PDR3 efflux regulators;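 active = every replicate shows inhibition above about 80%, whatever the replicate mean, limit read from the data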
Wnt act = Wnt/beta-catenin pathway activators, primary screen, cell-based, plate reader, single point; AID 743398, 2014; activation, % at 9.35 µM; Wnt/beta-catenin reporter cell assay, activator; hit rate 1.2% among 300,000; in the data active = activation above about 30%, passing the limit was not always enough
NSD2 inh = NSD2 histone methyltransferase inhibitors, primary screen, biochemical, AlphaScreen, single concentration, set 2 | Histone-lysine N-methyltransferase NSD2 (Homo sapiens), O96028 | NSD2 peptide methylation, 120 min | inhibition, % at 12.5 µM | hit rate 0.54% among 310,000 | AID 743445, 2014; in the data active = inhibition above about 50%
Target sequence (O96028 whole entry, looked up): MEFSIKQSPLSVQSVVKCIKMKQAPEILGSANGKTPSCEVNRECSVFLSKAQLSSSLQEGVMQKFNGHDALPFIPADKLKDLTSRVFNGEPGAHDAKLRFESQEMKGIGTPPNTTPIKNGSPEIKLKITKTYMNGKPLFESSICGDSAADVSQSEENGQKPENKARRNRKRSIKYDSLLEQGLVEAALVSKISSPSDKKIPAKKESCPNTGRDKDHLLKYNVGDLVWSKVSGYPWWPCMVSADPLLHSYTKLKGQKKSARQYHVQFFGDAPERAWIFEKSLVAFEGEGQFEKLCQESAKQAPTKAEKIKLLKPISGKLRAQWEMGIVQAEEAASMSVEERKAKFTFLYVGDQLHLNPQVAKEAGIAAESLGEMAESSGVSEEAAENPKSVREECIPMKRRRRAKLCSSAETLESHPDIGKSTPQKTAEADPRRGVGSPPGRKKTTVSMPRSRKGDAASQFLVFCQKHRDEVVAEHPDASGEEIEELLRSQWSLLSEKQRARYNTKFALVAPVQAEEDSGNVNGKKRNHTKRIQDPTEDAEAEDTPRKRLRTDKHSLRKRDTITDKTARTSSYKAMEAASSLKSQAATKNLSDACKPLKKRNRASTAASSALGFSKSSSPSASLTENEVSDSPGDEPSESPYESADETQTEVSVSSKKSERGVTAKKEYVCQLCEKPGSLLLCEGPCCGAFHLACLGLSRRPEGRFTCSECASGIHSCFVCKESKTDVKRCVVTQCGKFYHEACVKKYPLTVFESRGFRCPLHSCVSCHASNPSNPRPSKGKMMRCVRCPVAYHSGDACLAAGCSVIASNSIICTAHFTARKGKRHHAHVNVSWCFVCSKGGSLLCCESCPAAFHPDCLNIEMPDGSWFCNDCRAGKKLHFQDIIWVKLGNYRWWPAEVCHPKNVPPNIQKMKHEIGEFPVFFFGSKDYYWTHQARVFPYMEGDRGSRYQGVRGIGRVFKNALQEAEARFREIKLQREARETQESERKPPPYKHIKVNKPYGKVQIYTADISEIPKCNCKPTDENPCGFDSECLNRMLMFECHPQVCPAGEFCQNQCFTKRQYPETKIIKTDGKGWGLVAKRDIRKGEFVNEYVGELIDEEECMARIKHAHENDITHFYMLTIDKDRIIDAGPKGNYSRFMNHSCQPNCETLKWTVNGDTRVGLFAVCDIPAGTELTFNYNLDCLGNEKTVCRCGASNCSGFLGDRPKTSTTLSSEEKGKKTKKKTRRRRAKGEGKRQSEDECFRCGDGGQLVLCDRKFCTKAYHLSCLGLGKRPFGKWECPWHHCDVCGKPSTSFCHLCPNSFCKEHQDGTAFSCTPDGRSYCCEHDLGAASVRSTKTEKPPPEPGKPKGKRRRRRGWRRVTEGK
Glyco luc inh = increase of ERlucT glycosylation luciferase signal, primary screen, N-linked glycosylation inhibitor project, D54 ERlucT cells, luminescence, set 2; reporter increase, % at 12.5 µM; D54 ERlucT glycosylation luciferase reporter, 24 h; percent of 100 nM tunicamycin response; hit rate 0.23% among 360,000; AID 588692, 2011;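 active = mean luciferase reporter signal, scaled so untreated is 0 and the glycosylation-blocking control 100, at or above a set limit in every replicate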;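 note: luciferase carries N-glycosylation sites so blocking glycosylation raises the light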
Of the large screens only hits and unclear results are named; the others gave an inactive call.

CN(C)/C=C/C(=O)c1ccc(Oc2ccccc2)cc1	PfHsp90 yeast 2 101
O=C(Nc1nc2ccsc2c(=O)s1)c1ccco1	Wnt act 43 (no result: TRPM1 prom inh, MITF TRPM1 HTS, PfHsp90 yeast 2)
COc1cccc(NC(=O)COC(=O)c2c(NC(C)=O)sc(C)c2C)c1	none
COC(=O)c1ccc2c(c1O)C(=O)c1ccccc1C2=O	TRPM1 prom inh 97
COC(=O)c1cc(S(=O)(=O)NCC2CCN(C(=O)C(=O)c3cc4ccccc4o3)CC2)cs1	none (no result: TRPM1 prom inh, MITF TRPM1 HTS, PfHsp90 yeast 2, Glyco luc inh)
Cc1cccnc1NC(=O)COc1ccc2c(c1)CCC2	MITF TRPM1 HTS 100.3
Cc1ccccc1Nc1nn2c(=O)c3ccccc3nc2s1	Wnt act 35
O=C1CSC(=S)N1/N=C/c1cccnc1	Wnt act 40.9 (no result: MITF TRPM1 HTS)
CSC(=Nc1ccccc1)N=C(SCc1ccccc1)N(C)C	TRPM1 prom inh 116 (no result: MITF TRPM1 HTS)
COc1cc(C2c3cc4c(cc3C(OC3OC5COC(c6cccs6)OC5C(O)C3O)C3COC(=O)C23)OCO4)cc(OC)c1O (stereo not given)	TRPM1 prom inh 75.7 (no result: NSD2 inh)
CCOc1cccc2cc(-c3csc(NC(=O)CCC(=O)NC4CCCC4)n3)c(=O)oc12	none (no result: TRPM1 prom inh, MITF TRPM1 HTS, PfHsp90 yeast 2, Wnt act, Glyco luc inh)
COC(=O)c1cc(=O)n(Cc2cccs2)c(=Nc2ccc(F)cc2)s1	none (no result: TRPM1 prom inh, MITF TRPM1 HTS, NSD2 inh)
Cc1ccc(NC(=O)c2cc(-c3cc(Cl)ccc3O)n[nH]2)cc1C	none
C(=C\c1ccc2ccccc2n1)/c1ccccc1	none
Cc1ccc(NCCCn2cnc(C(=O)Nc3ccc(C)c(C)c3)n2)cc1C	none (no result: NSD2 inh)
COc1ccccc1OCC(=O)Nc1ccc(Cl)cc1	none (no result: PfHsp90 yeast 2)
O=C(CCCN1C(=O)/C(=C\c2cccs2)SC1=S)Nc1cccc(C(=O)O)c1	none
CC(=O)Nc1ccc2nc3ccccc3nc2c1	Wnt act 47 (no result: MITF TRPM1 HTS)
Cc1cc(CN2CCN(c3ncc(Cc4ccccc4)cn3)CC2)cc(C)c1O	none (no result: TRPM1 prom inh, MITF TRPM1 HTS, PfHsp90 yeast 2, NSD2 inh, Glyco luc inh)
NC(=O)c1ccccc1OCC(=O)Nc1ccc(Cl)c(Cl)c1	Wnt act 40 (no result: NSD2 inh)
Cc1cccc2c1c1ccc3c(c1n2C)C(=O)C=CC3=O	TRPM1 prom inh 94
CC(=O)Nc1cn(-c2ccccc2)nc1-c1ccccc1	none
CC(C)CC(NS(=O)(=O)c1ccccc1)C(=O)O (stereo not given)	none (no result: MITF TRPM1 HTS, PfHsp90 yeast 2)
[O-][N+]1=c2ccc(Nc3ccccc3)cc2=NC12CCCCC2	TRPM1 prom inh 61
CCCC(=O)Nc1ccc2oc(-c3cccnc3)nc2c1	Wnt act 37
O=C(CSc1nc2ccccc2o1)NN=C/C=C\c1ccccc1[N+](=O)[O-]	none (no result: TRPM1 prom inh, MITF TRPM1 HTS, PfHsp90 yeast 2, Wnt act, Glyco luc inh)
COc1cc(C(F)(F)F)ccc1C(=O)NCCc1ccco1	MITF TRPM1 HTS 107
COc1cc(/C=C/c2ccc3cccc(O)c3n2)cc(OC)c1OC	TRPM1 prom inh 77.6, Wnt act 64.8
NC(=O)c1ccc(-c2noc(-c3cccc(Cl)c3)n2)cc1	MITF TRPM1 HTS 125.4, Wnt act 36.4 (no result: NSD2 inh)
Cc1ccc2c(c1)/C(=C/c1ccc(F)cc1)C(=O)N2	none
COc1cccc(Nc2nc(-c3ccc(O)cc3)cs2)c1	MITF TRPM1 HTS 90 (no result: PfHsp90 yeast 2, Wnt act)
CC1(C)Cc2c(sc3nc(-c4cc5ccccc5o4)n(N)c(=O)c23)CO1	MITF TRPM1 HTS 129 (no result: Wnt act)
CCOc1ccccc1C1N=C(c2ccc(OC)cc2)CC(c2ccccc2O)N1 (stereo not given)	MITF TRPM1 HTS inconclusive
CCOc1ccc2nc(N(CCCN(C)C)C(=O)c3ccc(S(=O)(=O)N4CCc5ccccc5C4)cc3)sc2c1	TRPM1 prom inh 73.5
O=C(Cc1ccccc1[N+](=O)[O-])OCC(=O)c1ccccc1Br	none
COc1ccc(/C=N/NC(=S)Nc2cccc(C(=O)O)c2)cc1	none
Cc1ccccc1N1CCN(C2CCCN(C(=O)c3snnc3C)C2)CC1 (stereo not given)	none
CC(=O)N(c1ccccc1)c1nnc(-c2cnc(C)cn2)s1	MITF TRPM1 HTS 98
CC(C)n1cc(/C=C/c2cc[n+](C)cc2)c2ccccc21	TRPM1 prom inh 63
CC1CN(C(=O)COC(=O)/C=C/c2ccc(C(F)(F)F)cc2)CC(C)O1 (stereo not given)	none (no result: PfHsp90 yeast 2)
Cc1ccc(NC(=O)COc2ccc3oc4c(c3c2)CCCC4)nc1	none
CC(=O)c1cccc(Nc2cc(C)nc3ccc(C)cc23)c1	none
CCCCOc1ccc(C(=O)NNC(=S)NC(=O)CC)cc1	PfHsp90 yeast 2 106 (no result: Wnt act)
CN(C)c1cccc2c(S(=O)(=O)NC(=O)[C@H]3O[C@@H](n4ccc(=O)[nH]c4=O)[C@H](O)[C@@H]3O)cccc12	none (no result: TRPM1 prom inh, MITF TRPM1 HTS, PfHsp90 yeast 2, NSD2 inh, Glyco luc inh)
CC(C)[C@H](N)C(=O)N[C@H](C(=O)N1CCC2CCN(Cc3ccccc3)CC21)C(C)C (stereo not given in full)	none (no result: TRPM1 prom inh, MITF TRPM1 HTS, PfHsp90 yeast 2, NSD2 inh, Glyco luc inh)
CCCc1c(Cc2cccc(F)c2)ncn1CCc1ccccc1OC	none (no result: TRPM1 prom inh, MITF TRPM1 HTS, PfHsp90 yeast 2, NSD2 inh, Glyco luc inh)
O=c1sc2ccccc2n1CCCOc1ccccc1	Wnt act 71
COc1ccc2cc(-c3cccnc3)ncc2c1	MITF TRPM1 HTS 97, Wnt act inconclusive (no result: NSD2 inh)
Cc1ccc(/C=N/Nc2ccnc3cc(Cl)ccc23)c(C)c1	TRPM1 prom inh 86.8
CC(=O)c1ccc(NC(=O)/C(Cl)=C/c2ccccc2)cc1	MITF TRPM1 HTS 138
NC(=O)c1cnn(-c2cc(Oc3ccccc3)ncn2)c1N	MITF TRPM1 HTS 87.4
Nc1c(C(=O)c2cccs2)oc2ccccc12	none (no result: MITF TRPM1 HTS, Wnt act)
Cc1cccnc1Nc1nc(-c2ccc(O)cc2)cs1	MITF TRPM1 HTS 101 (no result: Wnt act)
O=C(CCNC(=O)c1ccc([N+](=O)[O-])cc1)NCCc1ccccc1	none
CC(C)(C)C(=O)NC(=S)NNC(=O)c1ccc(-c2ccccc2)cc1	TRPM1 prom inh inconclusive, PfHsp90 yeast 2 104 (no result: Wnt act)
COc1ccc(C(=O)Nc2cc(OC)nc(OC)n2)cc1	MITF TRPM1 HTS 92 (no result: Wnt act)
COc1cc([C@@H]2c3cc4c(cc3[C@H](O)[C@H]3COC(=O)[C@H]23)OCO4)cc(OC)c1OC	TRPM1 prom inh 61.3 (no result: NSD2 inh)
CCN1CCN(c2ccc(S(=O)(=O)N3CCCCC3)cc2NC(=O)/C=C/c2ccc(Cl)cc2)CC1	TRPM1 prom inh 89
CCN1CCN(C(=O)c2cc(S(=O)(=O)N3CCCCC3)ccc2Cl)CC1	none
COc1ccc([C@H]2Cc3cc(O)cc(O)c3C(=O)O2)cc1O	Wnt act 41 (no result: NSD2 inh)
O=C(C[C@H]1C[C@H](C(=O)N2CCCCC2)[C@@]2(CCc3ccccc3)c3[nH]c4ccc(Cl)cc4c3CCN2C1=O)NCCc1ccccn1	none (no result: Wnt act, NSD2 inh)

Bioassay records deposited in PubChem by Broad Institute.
